Data from PubChem BioAssay AID1159580 (chemical genetic matrix, 2015).
In all, about 5,500 compounds went through this assay and about 2,000 (36%) were called active. Inconclusive results (about 18%) are left out. Rule as the data show it: active = normalized growth mostly below about 0.91 (no sharp cut-off); inconclusive = no clear call, values can overlap the other calls; inactive = mostly above about 0.92. The list shows a part of the results.

Assay: chemical genetic growth profiling, strain panel (AID 1159580);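 also: tested at 20 µM; growth read once vehicle control cultures reached saturation at 30 °C; 1 = growth at the plate median or of vehicle wells; lower values mean less growth of the strain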
Settings: S. cerevisiae deletion strains, growth OD

Measured: normalized growth

C[C@@H]1OC(O[C@H]2C(O[C@H]3CC[C@@]4(C)C(CC[C@]5(C)C4CC=C4C6CC(C)(C)CC[C@]6(C(=O)O)CC[C@]45C)[C@]3(C)CO)OC[C@H](O)[C@@H]2O)[C@H](O)[C@H](O)[C@H]1O (stereo not given in full)
active: locus YAL021C, strain ccr4, hits give low values 0.0607 | locus YAL026C, strain drs2, hits give low values 0.0592 | locus YAL030W, strain snc1, hits give low values 0.0552 | locus YBL061C, strain skt5, hits give low values 0.058 | locus YBR009C, strain hhf1, hits give low values 0.061 | locus YBR021W, strain FUR4, hits give low values 0.267 | locus YBR023C, strain chs3, hits give low values 0.0603 | locus YBR171W, strain sec66, hits give low values 0.0767 | locus YBR229C, strain ROT2, hits give low values 0.32 | locus YBR231C, strain swc5, hits give low values 0.0595 | locus YBR279W, strain paf1, hits give low values 0.0577 | locus YCL011C, strain gbp2, hits give low values 0.0544 | locus YCL016C, strain dcc1, hits give low values 0.0589 | locus YCL029C, strain bik1, hits give low values 0.0636 | locus YCL061C, strain MRC1, hits give low values 0.0604 | locus YCL069W, strain vba3, hits give low values 0.0603 | locus YCR088W, strain abp1, hits give low values 0.059 | locus YDL005C, strain med2, hits give low values 0.0706 | locus YDL035C, strain GPR1, hits give low values 0.483 | locus YDL040C, strain nat1, hits give low values 0.0557 | locus YDL074C, strain BRE1, hits give low values 0.269 | locus YDL101C, strain DUN1, hits give low values 0.44 | locus YDL185W, strain tfp1, hits give low values 0.0554 | locus YDL192W, strain arf1, hits give low values 0.0745 | locus YDR001C, strain nth1, hits give low values 0.0586 | locus YDR069C, strain doa4, hits give low values 0.0606 | locus YDR101C, strain arx1, hits give low values 0.0695 | locus YDR137W, strain rgp1, hits give low values 0.0801 | locus YDR159W, strain sac3, hits give low values 0.0844 | locus YDR162C, strain NBP2, hits give low values 0.299 | locus YDR195W, strain ref2 0.105 | locus YDR297W, strain sur2, hits give low values 0.0548 | locus YDR318W, strain mcm21, hits give low values 0.0705 | locus YDR334W, strain swr1, hits give low values 0.0629 | locus YDR335W, strain msn5, hits give low values 0.0601 | locus YDR388W, hits give low values 0.0545 | locus YDR392W, strain spt3, hits give low values 0.0915 | locus YDR502C, strain sam2, hits give low values 0.0793 | locus YEL003W, strain gim4, hits give low values 0.0528 | locus YEL037C, strain rad23, hits give low values 0.0576 | locus YEL061C, strain CIN8 (second series), hits give low values 0.0604 | locus YEL061C, strain CIN8, hits give low values 0.447 | locus YER015W, strain faa2, hits give low values 0.059 | locus YER016W, strain bim1, hits give low values 0.059 | locus YER110C, hits give low values 0.0996 | locus YER111C, strain swi4, hits give low values 0.0703 | locus YER155C, strain BEM2 (second series), hits give low values 0.0853 | locus YER155C, strain BEM2, hits give low values 0.124 | locus YER167W, strain BCK2, hits give low values 0.24 | locus YFR010W, strain ubp6, hits give low values 0.0632 | locus YGL078C, strain dbp3, hits give low values 0.056 | locus YGL086W, strain mad1, hits give low values 0.0905 | locus YGL167C, strain pmr1, hits give low values 0.0718 | locus YGL173C, strain kem1, hits give low values 0.0643 | locus YGL227W, strain vid30, hits give low values 0.0617 | locus YGL240W, strain doc1, hits give low values 0.0707 | locus YGL248W, strain PDE1, hits give low values 0.422 | locus YGL253W, strain hxk2, hits give low values 0.053 | locus YGR078C, strain PAC10, hits give low values 0.325 | locus YGR135W, strain pre9, hits give low values 0.136 | locus YGR252W, strain gcn5, hits give low values 0.157 | locus YHR013C, strain ard1, hits give low values 0.114 | locus YHR027C, strain rpn1, hits give low values 0.0611 | locus YHR030C, strain SLT2, hits give low values 0.103 | locus YHR079C, strain IRE1 (second series), hits give low values 0.0576 | locus YHR094C, strain hxt1, hits give low values 0.0605 | locus YHR129C, strain ARP1, hits give low values 0.202 | locus YHR142W, strain chs7, hits give low values 0.0688 | locus YHR200W, strain rpn10, hits give low values 0.0676 | locus YIL066C, strain RNR3, hits give low values 0.457 | locus YIL073C, strain SPO22, hits give low values 0.285 | locus YIL125W, strain kgd1, hits give low values 0.0561 | locus YIR030C, strain dcg1, hits give low values 0.0652 | locus YJL092W, strain hpr5, hits give low values 0.0579 | locus YJL095W, strain BCK1 (second series), hits give low values 0.0567 | locus YJL095W, strain BCK1, hits give low values 0.143 | locus YJL115W, strain asf1, hits give low values 0.069 | locus YJL129C, strain trk1, hits give low values 0.0793 | locus YJL134W, strain LCB3, hits give low values 0.187 | locus YJL154C, strain vps35, hits give low values 0.0589 | locus YJL164C, strain tpk1, hits give low values 0.0589 | locus YJL166W, strain qcr8, hits give low values 0.0599 | locus YJL168C, strain set2, hits give low values 0.0664 | locus YJL187C, strain SWE1 (second series), hits give low values 0.48 | locus YJL187C, strain SWE1, hits give low values 0.0554 | locus YJR043C, strain POL32, hits give low values 0.42 | locus YKL009W, strain mrt4, hits give low values 0.0928 | locus YKL068W, hits give low values 0.0555 | locus YKL085W, strain MDH1 (second series), hits give low values 0.0602 | locus YKL085W, strain MDH1, hits give low values 0.0602 | locus YKL160W, strain elf1, hits give low values 0.0617 | locus YKR001C, strain vps1, hits give low values 0.0888 | locus YKR026C, strain gcn3, hits give low values 0.0618 | locus YKR091W, strain srl3, hits give low values 0.0568 | locus YLL001W, strain dnm1, hits give low values 0.0585 | locus YLL026W, hits give low values 0.0562 | locus YLL041C, strain sdh2, hits give low values 0.0555 | locus YLR027C, strain aat2, hits give low values 0.0549 | locus YLR039C, strain RIC1, hits give low values 0.135 | locus YLR058C, strain SHM2, hits give low values 0.414 | locus YLR102C, strain apc9, hits give low values 0.0668 | locus YLR221C, strain rsa3, hits give low values 0.0578 | locus YLR258W, strain gsy2, hits give low values 0.0581 | locus YLR262C, strain YPT6 (second series), hits give low values 0.0763 | locus YLR262C, strain YPT6, hits give low values 0.153 | locus YLR268W, strain sec22, hits give low values 0.0705 | locus YLR320W, strain mms22, hits give low values 0.0834 | locus YLR330W, strain CHS5, hits give low values 0.213 | locus YLR342W, strain FKS1 (second series), hits give low values 0.286 | locus YLR342W, strain FKS1, hits give low values 0.0611 | locus YLR357W, strain rsc2, hits give low values 0.11 | locus YLR370C, strain arc18, hits give low values 0.0593 | locus YLR371W, strain rom2, hits give low values 0.0622 | locus YLR384C, strain iki3, hits give low values 0.0588 | locus YLR418C, strain cdc73, hits give low values 0.114 | locus YML016C, strain PPZ1, hits give low values 0.214 | locus YML032C, strain rad52, hits give low values 0.0701 | locus YML120C, strain ndi1, hits give low values 0.0572 | locus YML124C, strain tub3, hits give low values 0.0681 | locus YMR058W, strain fet3, hits give low values 0.0577 | locus YMR078C, strain ctf18, hits give low values 0.0754 | locus YMR125W, strain sto1, hits give low values 0.0713 | locus YMR129W, hits give low values 0.0556 | locus YMR205C, strain PFK2, hits give low values 0.0864 | locus YMR223W, strain ubp8, hits give low values 0.0761 | locus YMR231W, strain pep5, hits give low values 0.0636 | locus YMR263W, strain SAP30, hits give low values 0.185 | locus YMR307W, strain GAS1, hits give low values 0.117 | locus YNL067W, strain RPL9B, hits give low values 0.471 | locus YNL071W, strain lat1, hits give low values 0.0594 | locus YNL128W, strain TEP1, hits give low values 0.401 | locus YNL209W, strain ssb2, hits give low values 0.0578 | locus YNL233W, strain BNI4, hits give low values 0.167 | locus YNL248C, strain rpa49, hits give low values 0.0674 | locus YNL250W, strain rad50, hits give low values 0.0622 | locus YNL271C, strain bni1, hits give low values 0.058 | locus YNL298W, strain CLA4, hits give low values 0.0574 | locus YNL307C, strain MCK1, hits give low values 0.0651 | locus YNL322C, strain KRE1 (second series), hits give low values 0.0635 | locus YNR049C, strain mso1, hits give low values 0.0575 | locus YNR052C, strain pop2, hits give low values 0.0612 | locus YOL147C, strain pex11, hits give low values 0.0641 | locus YOR001W, strain rrp6, hits give low values 0.0642 | locus YOR061W, strain CKA2, hits give low values 0.723 | locus YOR069W, strain VPS5, hits give low values 0.193 | locus YOR070C, strain gyp1, hits give low values 0.0577 | locus YOR080W, strain dia2, hits give low values 0.0631 | locus YOR083W, strain WHI5, hits give low values 0.0595 | locus YOR106W, strain vam3, hits give low values 0.0596 | locus YOR136W, strain idh2, hits give low values 0.0808 | locus YOR144C, strain elg1, hits give low values 0.0575 | locus YOR184W, strain ser1, hits give low values 0.0762 | locus YOR265W, strain rbl2, hits give low values 0.0556 | locus YOR270C, strain vph1, hits give low values 0.0934 | locus YOR290C, strain snf2, hits give low values 0.0761 | locus YOR316C, strain cot1, hits give low values 0.0649 | locus YPL051W, strain arl3, hits give low values 0.0588 | locus YPL078C, strain atp4, hits give low values 0.0628 | locus YPL106C, strain sse1, hits give low values 0.0896 | locus YPL240C, strain hsp82, hits give low values 0.0548 | locus YPR119W, strain clb2, hits give low values 0.0662 | locus YPR141C, strain kar3, hits give low values 0.0612 | locus YPR163C, strain tif3, hits give low values 0.0699 | locus YPR167C, strain met16, hits give low values 0.0649 | strain wtn01, hits give low values 0.0783
